RGS4-Gao reg = modulates binding of RGS4 to human Galphao | P09471 | Multiplexed bead flow cytometry; actives lie on both sides | binding response (% of control), % at 10 µM | actives 0.33% (n = 220,000); in the data active = binding response below about 49% or above about 150%; inactive = in between;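 note: fluorescent Galphao activated with aluminum fluoride binding bead-coupled RGS4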
Avidin bead fluor = avidin bead compound fluorescence profile; Avidin beads, compound fluorescence 488/530 nm, flow cytometry; stronger effect = higher value; fluorescence (KMESF) at 10 µM; actives 0.38% (n = 220,000); AID 1775; in the data active = fluorescence above about 47
GSH fluor = compound fluoresces at 488/530 nm on GSH beads | GSH beads flow cytometry, compound fluorescence 488/530 nm; stronger effect = higher value | fluorescence (KMESF) at 10 µM | actives 0.25% (n = 190,000); in the data active = fluorescence above about 89;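 note: glutathione beads carrying GST-tagged Bcl family fusion proteins plus one bare bead set; values are compound well signal with DMSO vehicle wells as background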
RGS7-Gao reg = human RGS7-Galphao interaction regulation; P09471; Multiplexed bead flow cytometry, RGS7-Galphao binding; actives lie on both sides; binding response (% of control), % at 10 µM; actives 0.35% (n = 220,000); AID 1439; in the data active = binding response below about 49% or above about 150%; inconclusive = no clear call, values can overlap the other calls; inactive = in between;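 note: fluorescent Galphao held in activated GDP-AlF4 state binding bead-coupled RGS7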
RGS16-Gao = regulators of human RGS16-Galphao interaction. bead-based flow cytometry RGS16-Galphao binding, fluorescence; actives lie on both sides. binding response (% of control), % at 10 µM. actives 0.38% (n = 220,000). O15492+P09471. AID 1441;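 note: Galphao activated by GDP with aluminum fluoride before binding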
Target sequence (O15492 whole entry, looked up): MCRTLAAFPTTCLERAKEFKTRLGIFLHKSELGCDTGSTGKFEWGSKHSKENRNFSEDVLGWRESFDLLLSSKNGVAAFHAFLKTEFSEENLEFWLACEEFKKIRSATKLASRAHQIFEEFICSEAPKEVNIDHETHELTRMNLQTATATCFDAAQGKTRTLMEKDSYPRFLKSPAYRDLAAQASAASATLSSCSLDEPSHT
Target sequence (P09471 whole entry, looked up): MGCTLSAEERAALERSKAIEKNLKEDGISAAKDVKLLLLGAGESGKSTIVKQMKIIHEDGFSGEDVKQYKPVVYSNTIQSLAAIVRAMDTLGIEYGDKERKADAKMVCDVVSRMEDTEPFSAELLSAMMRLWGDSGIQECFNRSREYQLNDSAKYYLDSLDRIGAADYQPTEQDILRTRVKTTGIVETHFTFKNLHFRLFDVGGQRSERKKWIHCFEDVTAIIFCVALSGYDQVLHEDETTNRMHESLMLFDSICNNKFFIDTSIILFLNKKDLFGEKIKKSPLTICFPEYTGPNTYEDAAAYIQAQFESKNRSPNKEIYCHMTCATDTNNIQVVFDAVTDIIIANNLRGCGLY
RGS8-Gao reg = regulators of human RGS8-Galphao interaction | P09471 | multiplexed bead flow cytometry, RGS8-Galphao binding; actives lie on both sides | response (percent of control binding), % at 10 µM | actives 0.34% (n = 220,000); in the data active = response below about 60% or above about 140%; inactive = in between;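 note: Galphao activated as the GDP aluminium fluoride complex binding bead-coupled RGS8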
RGS4-Gao HTS = RGS4-Galphao interaction regulator (human). shares compounds with RGS16-Gao. actives 99% (n = 1,600). RGS4–Galpha-o binding response, % at 10 µM. AID 1504. multiplexed bead flow cytometry, RGS–Galpha-o binding;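 note: fluorescently labeled Galpha-o bound to GDP with aluminium fluoride binding biotinylated RGS beads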
Avidin counter = biotin-avidin bead binding disruption counter-screen. shares compounds with RGS16-Gao. streptavidin beads, fluorescein-biotin binding, flow cytometry. inhibition, % at 10 µM. 1,700 tested, under 10 active;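 active = inhibition above 50%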;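 note: median green fluorescence of gated singlet beads compared with DMSO control wells; 0% = DMSO wells and 100% = complete loss of bead fluorescence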
RGS8-Gao confirm = RGS8-Galphao interaction regulation, single point confirmation; shares compounds with RGS16-Gao; bead-based flow cytometry RGS8-Galphao binding, fluorescence; actives lie on both sides; binding response (% of control), % at 10 µM; actives 3% (n = 1,700); AID 1836; in the data active = binding response below about 72% or above about 130%; inactive = in between;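 note: Galphao activated as GDP AlF4 complex before binding bead RGS8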
RGS7-Gao single = confirmation of regulators of human RGS7-Galphao interaction; shares compounds with RGS16-Gao; bead-based flow cytometry RGS7-Galphao binding; actives lie on both sides; response (percent of control binding), % at 10 µM; actives 7.8% (n = 1,700); in the data active = response below about 75% or above about 130%; inactive = in between;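 note: fluorescent Galphao activated with GDP and aluminum fluoride binding bead-coupled RGS7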
RGS16-Gao single = confirmation of regulators of human RGS16-Galphao interaction. bead-based flow cytometry, RGS16-Galphao binding; actives lie on both sides. response (% of control binding), % at 10 µM. actives 4% (n = 1,700). shares compounds with RGS16-Gao; in the data active = response below about 74% or above about 130%; inactive = in between;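 note: Galphao activated as the GDP aluminium fluoride complex binding bead-coupled RGS16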
RGS4-Gao single = confirmation of regulators of human RGS4-Galphao interaction | shares compounds with RGS16-Gao | RGS4-Galphao binding, multiplexed bead flow cytometry; actives lie on both sides | binding response (% of control), % at 10 µM | actives 4% (n = 1,700); in the data active = binding response below about 74% or above about 130%; inactive = in between
RGS19-Gao single = confirmation of regulators of human RGS19-Galphao interaction; shares compounds with RGS16-Gao; bead-based flow cytometry RGS19-Galphao binding; actives lie on both sides; response (percent of control binding), % at 10 µM; actives 5% (n = 1,700); AID 1841; in the data active = response below about 50% or above about 160%; inactive = in between;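 note: 100% = no compound control and 0% = blank background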
Numbers without * were called inactive; [ ] = dose if it differs, or a comment. An excerpt weighted towards active compounds, which were near 1.2% of everything screened. Unless noted, the rule behind the calls is not given here.

How did CCOc1cc(N2CCOCC2)c(OCC)cc1NCC(=O)N1CCN(Cc2ccccc2)CC1 do in these assays?
RGS4-Gao reg: 103.1; Avidin bead fluor: 10; RGS7-Gao reg: inconclusive; RGS16-Gao: 101.0; RGS8-Gao reg: 101.1

What do the screens show for `O=C(CCl)NC(=O)NC12CC3CC(CC(C3)C1)C2`?
RGS4-Gao reg: 129.9; Avidin bead fluor: 145*; GSH fluor: 7; RGS7-Gao reg: 188.9*[activator]; RGS16-Gao: 111.2; RGS8-Gao reg: 103.7; RGS4-Gao HTS: 129.9*; Avidin counter: -0.4; RGS8-Gao confirm: 100.6; RGS7-Gao single: 62.9*; RGS16-Gao single: 83.7; RGS4-Gao single: 79.0; RGS19-Gao single: 53.7

What do the screens show for `CC12CCC(C(=O)Nc3ccc(Cl)cc3)([C@H](Br)C1=O)C2(C)C` (stereo partly specified)?
Avidin counter: -0.3; RGS8-Gao confirm: 101.2; RGS7-Gao single: 106.8; RGS16-Gao single: 103.1; RGS4-Gao single: 99.8; RGS19-Gao single: 105.0

How did FC(F)(F)c1nnc2ccc(N3CCCCCC3)nn12 do in these assays?
RGS4-Gao reg: 148.9; Avidin bead fluor: 6; GSH fluor: 30; RGS7-Gao reg: 121.8; RGS8-Gao reg: 173.1*[activator]; RGS4-Gao HTS: 148.9*; Avidin counter: -0.6; RGS8-Gao confirm: 101.3; RGS7-Gao single: 87.9; RGS16-Gao single: 92.6; RGS4-Gao single: 95.9; RGS19-Gao single: 96.4

How did C=CCc1cccc([C@@H]2[C@@H](C)CC[C@H]3C(=O)N4[C@@H](c5cc(OC)c(OC)c(OC)c5)c5[nH]c6ccccc6c5C[C@H]4C(=O)N23)c1 do in these assays?
RGS4-Gao reg: 94.3; Avidin bead fluor: 8; GSH fluor: 18; RGS7-Gao reg: 97.3; RGS16-Gao: 106.3; RGS8-Gao reg: 99.3

How did O=C(N/N=C/C1CC2C=CC1C2)c1ccccc1O (stereo unspecified) do in these assays?
RGS4-Gao reg: 98.2; Avidin bead fluor: 7; RGS7-Gao reg: inconclusive; RGS16-Gao: 95.8; RGS8-Gao reg: 101.1

Results for CN(Cc1cn(C)nc1-c1ccccc1F)CC1CCCCO1 (stereo unspecified) ?
RGS4-Gao reg: 73.7; Avidin bead fluor: 0; GSH fluor: 14; RGS7-Gao reg: 46.1*; RGS16-Gao: 78.0; RGS8-Gao reg: 66.7; RGS4-Gao HTS: 73.7*; Avidin counter: 0.1; RGS8-Gao confirm: 101.4; RGS7-Gao single: 100.0; RGS16-Gao single: 101.9; RGS4-Gao single: 102.5; RGS19-Gao single: 96.6

Results for CC(=O)NC(Cc1ccccc1C)C(=O)NC1CCN(C(=O)c2cccc(C)c2)CC1 (stereo unspecified) ?
RGS4-Gao reg: 99.8; Avidin bead fluor: 10; GSH fluor: 19; RGS7-Gao reg: 105.9; RGS16-Gao: 99.8; RGS8-Gao reg: 100.0

Bioassay records: PubChem, NMMLSC
